# In the supplement of paper PMC8728848:
# This is one part of a sample in which the strongest signals are shown more often than they occur.
# What was measured:
# Experiment in all cases: glycan array binding signal (z-score within array); higher = stronger binding
# Settings in all cases: glycan notation: IUPAC condensed, linker removed
# Gal6S(b1-3)GlcNAc6S = biological target: Gal6S(b1-3)GlcNAc6S
# Summary of the method: (§1)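 Columns mapping to the same glycan were averaged after glycan names were converted to IUPAC-condensed notation. The data come from 3228 arrays in the Consortium for Functional Glycomics database, limited to those with an available protein sequence. Binding is reported as a within-array Z-score averaged across arrays of one protein sequence and across linkers.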
# [1] = biological target: GalNAc(b1-4)GlcNAc(b1-3)GalNAc(b1-4)GlcNAc
# Summary of the method: as §1
# GlcA(b1-6)Gal = biological target: GlcA(b1-6)Gal
# Summary of the method: as §1
# [2] = biological target: GlcNAc(a1-4)Gal(b1-4)GlcNAc(b1-3)Gal(b1-4)GlcNAc(b1-3)Gal(b1-4)GlcNAc
# Summary of the method: as §1
# [3] = biological target: GlcNAc(a1-4)Gal(b1-4)GlcNAc(b1-3)Gal(b1-4)[Fuc(a1-3)]GlcNAc(b1-3)Gal(b1-4)[Fuc(a1-3)]GlcNAc
# Summary of the method: as §1
# [4] = biological target: GlcNAc(b1-3)Gal(b1-4)GlcNAc(b1-2)Man(a1-3)[GlcNAc(b1-3)Gal(b1-4)GlcNAc(b1-2)Man(a1-6)]Man(b1-4)GlcNAc(b1-4)GlcNAc
# Summary of the method: as §1
# [5] = biological target: GlcNAc(b1-3)Gal(b1-4)GlcNAc(b1-3)Gal(b1-4)GlcNAc(b1-3)Gal(b1-4)GlcNAc(b1-2)Man(a1-3)[GlcNAc(b1-3)Gal(b1-4)GlcNAc(b1-3)Gal(b1-4)GlcNAc(b1-3)Gal(b1-4)GlcNAc(b1-2)Man(a1-6)]Man(b1-4)GlcNAc(b1-4)[Fuc(a1-6)]GlcNAc
# Summary of the method: as §1
# [6] = biological target: GlcNAc(b1-3)Gal(b1-4)GlcNAc(b1-3)Gal(b1-4)GlcNAc(b1-3)Gal(b1-4)GlcNAc(b1-2)[GlcNAc(b1-3)Gal(b1-4)GlcNAc(b1-3)Gal(b1-4)GlcNAc(b1-3)Gal(b1-4)GlcNAc(b1-6)]Man(a1-6)[GlcNAc(b1-3)Gal(b1-4)GlcNAc(b1-3)Gal(b1-4)GlcNAc(b1-3)Gal(b1-4)GlcNAc(b1-2)Man(a1-3)]Man(b1-4)GlcNAc(b1-4)[Fuc(a1-6)]GlcNAc
# Summary of the method: as §1
# [7] = biological target: GlcNAc(b1-3)[GlcNAc(b1-4)][GlcNAc(b1-6)]GlcNAc
# Summary of the method: as §1
# Man(a1-3)[Man(a1-6)]Man = biological target: Man(a1-3)[Man(a1-6)]Man
# Summary of the method: as §1
# [8] = biological target: Neu5Ac(a2-3)Gal(b1-3)GlcNAc(b1-3)Gal(b1-3)GlcNAc
# Summary of the method: as §1
# [9] = biological target: Neu5Ac(a2-3)Gal(b1-3)[Fuc(a1-4)]GlcNAc
# Summary of the method: as §1
# [10] = biological target: Neu5Ac(a2-3)Gal(b1-3)[Neu5Ac(a2-6)]GalNAc
# Summary of the method: as §1
# [11] = biological target: Neu5Ac(a2-3)Gal(b1-4)GlcNAc
# Summary of the method: as §1
# [12] = biological target: Neu5Ac(a2-3)Gal(b1-4)GlcNAc(b1-2)Man
# Summary of the method: as §1
# [13] = biological target: Neu5Ac(a2-3)Gal(b1-4)GlcNAc(b1-3)Gal(b1-3)GlcNAc
# Summary of the method: as §1
# [14] = biological target: Neu5Ac(a2-3)Gal(b1-4)GlcNAc6S
# Summary of the method: as §1
# [15] = biological target: Neu5Ac(a2-3)Gal(b1-4)[Fuc(a1-3)]GlcNAc(b1-3)GalNAc
# Summary of the method: as §1
# [16] = biological target: Neu5Ac(a2-3)Gal(b1-4)[Fuc(a1-3)]GlcNAc6S
# Summary of the method: as §1
# [17] = biological target: Neu5Ac(a2-6)Gal(b1-4)GlcNAc(b1-2)Man(a1-6)[Gal(b1-4)GlcNAc(b1-2)Man(a1-3)]Man(b1-4)GlcNAc(b1-4)GlcNAc
# Summary of the method: as §1
# [18] = biological target: Neu5Ac(a2-6)Gal(b1-4)GlcNAc(b1-2)Man(a1-6)[GlcNAc(b1-2)Man(a1-3)]Man(b1-4)GlcNAc(b1-4)GlcNAc
# Summary of the method: as §1
# [19] = biological target: Neu5Ac(a2-6)Gal(b1-4)GlcNAc(b1-3)Gal(b1-4)GlcNAc(b1-3)Gal(b1-4)GlcNAc(b1-2)Man(a1-3)[Neu5Ac(a2-6)Gal(b1-4)GlcNAc(b1-3)Gal(b1-4)GlcNAc(b1-3)Gal(b1-4)GlcNAc(b1-2)Man(a1-6)]GalNAc
# Summary of the method: as §1
# [20] = biological target: Neu5Ac(a2-6)GlcNAc(b1-4)GlcNAc
# Summary of the method: as §1
# [21] = biological target: Neu5Ac(a2-8)Neu5Ac(a2-8)Neu5Ac(a2-3)[Gal(b1-3)GalNAc(b1-4)]Gal(b1-4)Glc
# Summary of the method: as §1
# Neu5Gc(a2-3)Gal(b1-4)Glc = biological target: Neu5Gc(a2-3)Gal(b1-4)Glc
# Summary of the method: as §1
binder,measurement,setting,value
"RbmA (Vibrio cholerae), A0A2H4NFB8 (protein) MSNFKGSIMNKRHYYLASCLALLFSTASYAEVDCELQPVIEANLSLNQNQLASNGGYISSQLGIRNESCETVKFKYWLSIKGPEGIYFPAKAVVGVDTAQQESDALTDGRMLNVTRGFWVPEYMADGKYTVSLQVVAENGEVFKANQEFVKGGDLNSLPELNGLTIDIKNQFGINSVESTGGFVPFTIDLNNGREGEAKVEFWMTAVGPDGLIIPVHSREKWMIIAGNTFSKVRGINFDKSYPAGEYTINAQVVDIVSGERVEQLMTVVKK",glycan array binding signal (z-score),Gal6S(b1-3)GlcNAc6S,-0.99
same,glycan array binding signal (z-score),[1],2.09
same,glycan array binding signal (z-score),GlcA(b1-6)Gal,-0.721
same,glycan array binding signal (z-score),[2],3.48
same,glycan array binding signal (z-score),[3],4.35
same,glycan array binding signal (z-score),[4],-0.474
same,glycan array binding signal (z-score),[5],3.92
same,glycan array binding signal (z-score),[6],0.187
same,glycan array binding signal (z-score),[7],0.095
same,glycan array binding signal (z-score),Man(a1-3)[Man(a1-6)]Man,0.76
same,glycan array binding signal (z-score),[8],-0.516
same,glycan array binding signal (z-score),[9],-1.17
same,glycan array binding signal (z-score),[10],0.382
same,glycan array binding signal (z-score),[11],-0.847
same,glycan array binding signal (z-score),[12],3.52
same,glycan array binding signal (z-score),[13],-0.862
same,glycan array binding signal (z-score),[14],3
same,glycan array binding signal (z-score),[15],3.93
same,glycan array binding signal (z-score),[16],-0.009
same,glycan array binding signal (z-score),[17],-0.289
same,glycan array binding signal (z-score),[18],-0.799
same,glycan array binding signal (z-score),[19],1.63
same,glycan array binding signal (z-score),[20],-0.396
same,glycan array binding signal (z-score),[21],-0.211
same,glycan array binding signal (z-score),Neu5Gc(a2-3)Gal(b1-4)Glc,0.337
